Reference: PubChem BioAssay (NCI)
Values joined by “and” are separate entries in the source; they are usually repeats but may differ in a detail not shown here. Identical values can stand only once. About 83,000 compounds went through this panel and 20% of them were active in at least one assay; those are over-represented in the sample as a whole.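 Values shown are percent growth following 48 h exposure of cells in 96-well plates to a single concentration of compound; below 10 was considered active.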 Some structures have more than one record in an assay (separate samples or runs), and their calls can disagree. Active and inactive are the calls of the source.

What was measured:
Experiment in all cases: NCI-60 one-dose screen, 48 h (100 = growth as untreated, 0 = no growth, -100 = all killed)
[1] = system: EKVX NSCLC; conditions: 10 µM
[2] = system: SN12C renal; conditions: 10 µM
[3] = system: UO-31 renal; conditions: 10 µM
Procedure: Growth inhibition of the UO-31 human tumor cell line is measured as a screen for anti-cancer activity. Cells are grown in 96 well plates and exposed to the test compound for 48 hours. Compounds are tested at a single concentration, which is 10^-5 M for most compounds. The reported endpoint is percent growth (GI% or GIPRCNT), where numbers from 0 - 100% represent growth inhibition, and numbers from -100% - 0 represent cell death. For example, a value of 40 represents 60% growth inhibition. A value of 0 means no net growth occurred over the course of the experiment. A value of -40 indicates 40% of cells at the beginning of the experiment died by the end of the experiment. A value of -100 means all cells are dead at the end of the experiment.
NCI-60 Human Tumor Cell Lines Screen was performed using the standard one-dose NCI protocol, which is described in more detail at https://dtp.cancer.gov/discovery_development/nci-60/default.htm.
Compounds with GIPRCNT values below 10 were considered active. Activity score was based on GIPRCNT using the following formula: […]
Score is 0 for GIPRCNT values of 100 or above, 50 for GIPRCNT values of 0, and 100 for GIPRCNT values of -100.

[4] = system: TK-10 renal
[5] = system: ACHN renal; conditions: 10 µM
[6] = system: CAKI-1 renal; conditions: 10 µM
[7] = system: A498 renal; conditions: 10 µM
[8] = system: CCRF-CEM leukemia; conditions: 10 µM
[9] = system: MOLT-4 leukemia; conditions: 10 µM
[10] = system: SR leukemia; conditions: 10 µM

Structure (SMILES) | growth [1] | growth [2] | growth [3] | growth ([4]; 10 µM) | growth ([4]; 100 µM) | growth [5] | growth [6] | growth [7] | growth [8] | growth [9] | growth [10]
C=C1C(=O)OC2CC1C(OC(C)=O)C/C(C)=C/CC/C(C)=C\CCC2(C)O (stereo not given) | 59.3% (inactive) | 40.6% (inactive) | -39.8% (active) | -11.8% (active) | -98.1% (active) | -5.85% (active) | 16% (inactive) | 87.3% (inactive) | -17.1% (active) | -14.4% (active) | -25.1% (active)
Cc1cc(N(CCOS(C)(=O)=O)CCOS(C)(=O)=O)ccc1C=Nc1ccc(-c2nc(Cc3ccccc3)sc2C)cc1 | 11.1% (inactive) | 52.3% (inactive) | 22.2% (inactive) | 14.2% (inactive) | – | -23.2% (active) | -32% (active) | -48.7% (active) | 23.4% (inactive) | 14.2% (inactive) | 23.4% (inactive)
C#CCN(Cc1ccc2nc(N)[nH]c(=O)c2c1)c1ccc(C(=O)NC(CCC(=O)O)C(=O)O)cc1 (stereo not given) | 55.6% (inactive) | 48.9% (inactive) | – | 78.5% (inactive) | – | 30.1% (inactive) | 33.2% (inactive) | 110% (inactive) | 22.5% (inactive) | 39.1% (inactive) | –
Cc1ccc(Sc2ccccc2N)cc1 | 121% (inactive) | 89% (inactive) | 81.5% (inactive) | 98% (inactive) | – | -20% (active) | 62.5% (inactive) | 118% (inactive) | 88.2% (inactive) | 81.2% (inactive) | 71.6% (inactive)
CN(C)CCOC1(Cc2ccc(Cl)cc2Cl)CCC(C(C)(C)C)CC1 (stereo not given) | 48.2% (inactive) and 54.6% (inactive) | 18.8% (inactive) and -12.6% (active) | 29.3% (inactive) and 30.2% (inactive) | 60.4% (inactive) and 61.9% (inactive) | – | 48.7% (inactive) and -4.79% (active) | 36.2% (inactive) and 22.1% (inactive) | 63.9% (inactive) and 63.3% (inactive) | 4.16% (active) and -9.84% (active) | -14.2% (active) and -16.7% (active) | -34.8% (active) and -29.5% (active)
O=[N+]([O-])c1cc[n+]([O-])cc1 | 110% (inactive) | 92.8% (inactive) | 93.6% (inactive) | 110% (inactive) | – | 114% (inactive) | 106% (inactive) | 93.8% (inactive) | 121% (inactive) | 69.3% (inactive) | 107% (inactive)
COc1ccc(C(=O)C(CN(C)C)CN(C)C)cc1 | -17% (active) | 98.9% (inactive) | 17% (inactive) | 15.7% (inactive) | – | -85.5% (active) | -84.8% (active) | 99% (inactive) | 36.3% (inactive) | -32% (active) | -46.3% (active)
CC1=CC(=C(c2ccc(N)cc2)c2ccc(N)cc2)C=CC1=N | 15.5% (inactive) and 46.2% (inactive) | 10.3% (inactive) and 6.77% (active) | 32% (inactive) and 85.8% (inactive) | 38.2% (inactive) and 15.3% (inactive) | – | 28.9% (inactive) and 58.6% (inactive) | 65.5% (inactive) | -7.24% (active) and 57.3% (inactive) | 19.3% (inactive) and 35.8% (inactive) | 10.4% (inactive) and 51.9% (inactive) | 14.7% (inactive) and 24.8% (inactive)
COc1cc([C@@H]2c3cc4c(cc3[C@@H](Nc3ccc(NC(=O)c5cc([N+](=O)[O-])cn5C)cc3)[C@H]3COC(=O)[C@H]23)OCO4)cc(OC)c1O | – | – | – | – | -28.8% (active) | – | – | – | – | – | –
